Data reported in PubChem BioAssay AID588742 (Southern Research Specialized Biocontainment Screening …, 2011).
Hit rate of the full screen: of about 1,800 compounds, about 410 (23%) were called active. A selection follows. Measured potencies and affinities stand elsewhere. A number with no mark means an inactive call. No rule for the calls is given here.

Test: Vero cell cytotoxicity, cytotoxicity control for flavivirus capping enzyme inhibitors (AID 588742)
Details: Vero cells viability, cytotoxicity counter-screen; series mostly up to 40 µM; viability: at the top concentration

Structure (SMILES) | viability
Nc1cc2nsnc2cc1Br | 86.3%
COc1cccc(/C=C2\Oc3cc(OCC(=O)N4Cc5ccccc5C[C@H]4C(=O)O)ccc3C2=O)c1 | 111%
O=C(N/N=C/c1ccc(N2CCOCC2)o1)c1cccc([N+](=O)[O-])c1 | 93.5%
O=C(O)c1ccc(-n2nc(C(F)(F)F)c3c2-c2ccoc2CC3)cc1 | 83.3%
O=C(Nc1cc(C(=O)Nc2ccccc2C(=O)O)cc(C(=O)Nc2ccccc2C(=O)O)c1)c1ccccc1 | 102%
O=C(NNc1cc(Br)c(O)c(Br)c1)c1ccccc1 | 92.3%
O=C(Nc1ccccc1C(=O)O)c1cccc(C(=O)Nc2ccccc2C(=O)O)c1 | 98.6%
O=C(O)c1ccccc1-c1ccccc1C(=O)Nc1ccc2c(c1)C(=O)c1ccccc1-2 | 94.3%
O=C(O)CCN1C(=O)/C(=C\c2cccc(OCc3ccccc3)c2)SC1=S | 83.4%
O=c1c(C(c2ccc(O)cc2)c2c(O)nc3n(c2=O)CCS3)c(O)nc2n1CCS2 | 102%
O=C1CC(=Nc2ccc([N+](=O)[O-])cc2)NN1c1c(Cl)cc(Cl)cc1Cl | 102%
CCOC(=O)Cc1cc(=O)c2c(=O)n(-c3ccccc3)[nH]c2[nH]1 | 97.9%
CCC1(C)Cc2c(C#N)c(N)sc(=S)c2CO1 (stereo not drawn) | 90.5%
CC(=O)/C(=N/Nc1ccccc1)Sc1nnc(CCc2ccccc2)n1-c1ccccc1 | 97%
CCc1nnc(NC(=O)CCC(=O)N2CCN(c3ccccn3)CC2)s1 | 98.1%
CCc1nnc(NS(=O)(=O)c2ccc(NC(=S)NC(=O)/C=C/c3ccc(F)cc3)cc2)s1 | 87.5%
CCc1nnc(NS(=O)(=O)c2ccc(NC(=S)NC(=O)/C=C/c3ccc(C(C)C)cc3)cc2)s1 | 87.8%
CCOC(=O)Nc1sc(NS(=O)(=O)c2ccccc2)nc1C | 93.1%
CCC(=O)Nc1ccc2nc3c(=O)[nH]c(=S)[nH]c3nc2c1 | 93.2%
C=CCOc1ccc(/C=C2\SC(=S)N(NS(=O)(=O)c3ccc(C)cc3)C2=O)cc1 | 95.5%
O=C(CNc1cccc2ccccc12)N/N=C/c1ccc(C(=O)O)cc1 | 93.6%

Structure (SMILES) | viability
CCC1(c2ccccc2)NC(=S)N(c2cccc(C)c2C)N1 (stereo not drawn) | 99%
O=C(O)/C=C/C(=O)c1ccc2c(c1)NC(=O)CO2 | 98%
COc1cc(/C=C2/SC(=S)N(CC(=O)O)C2=O)ccc1OC(=O)c1cccs1 | 99.7%
CC(C)C(=O)OC1CCS(=O)(=O)c2sccc21 (stereo not drawn) | 95.5%
CCCc1nc(C)c2c(=O)[nH]c(-c3cc(S(=O)(=O)N4CCN(CC)CC4)ccc3OCC)nn12 | 97.8%
CCOc1c(Br)cc(CNc2ccc(N3CCN(C(C)=O)CC3)cc2)cc1OC | 83.5%
COc1cccc(CNc2ccc(N3CCCCC3)cc2)c1OC | 87.1%
Cc1nn(-c2ccccc2)c(Cl)c1/C=C1\SC(=S)N(CCCCCC(=O)O)C1=O | 87.3%
COC(=O)c1c(C)oc2c1cc(NS(=O)(=O)c1ccc(C(=O)O)cc1)c1ccccc12 | 96.5%
CC(=O)Nc1ccc(NS(=O)(=O)c2ccccc2)c2ccccc12 | 112%
CCOC(=O)c1c(C)oc2c1cc(NS(=O)(=O)c1ccc(C(=O)O)cc1)c1ccccc12 | 96.6%
CCOc1cc(NS(=O)(=O)c2ccccc2)c(OCC)cc1NC(=O)c1ccco1 | 98.2%
COc1ccccc1/C=C1/C(=O)ON=C1C | 98.1%
Cc1ccc(N2C(=O)c3ccccc3C2C(=O)c2ccc(O)cc2O)cc1 (stereo not drawn) | 84.7%
CC1=C(C#N)c2nc(N)c(C#N)c(C)c2/C1=C\c1ccc(OCC(=O)O)c(Cl)c1 | 94.5%
NC(=S)c1cc2cc(Br)ccc2oc1=O | 95.1%
CC(=O)C(=Cc1cc(C)n(-c2ccccc2)c1C)C(C)=O | 98.5%
CCN(CCCNc1cc2c(c(N)c1S(=O)(=O)O)C(=O)c1ccccc1C2=O)c1ccccc1 | 80.3%
CCC(=O)Nc1cc(C(=O)O)ccc1Sc1ccc(C)cc1 | 96.3%
CCOC(=O)Cc1csc(NC(=O)NC2(C(F)(F)F)Oc3ccccc3O2)n1 | 99.8%
O=C(O)CCCN1C(=O)/C(=C\c2ccco2)SC1=S | 106%

Structure (SMILES) | viability
O=C(O)CCCN1C(=O)/C(=C/C=C/c2ccco2)SC1=S | 93.8%
O=S(=O)([O-])CCC[n+]1c(SCCCS(=O)(=O)O)sc2ccc(Cl)cc21 | 104%
O=C(O)CSc1nc(-c2ccc(Cl)cc2)nc2c1oc1ccccc12 | 90.5%
O=S(=O)(Nc1ccc(O)c2ccccc12)c1ccc(F)cc1 | 95.8%
CCc1ccc(S(=O)(=O)Nc2ccc(O)c3ccccc23)cc1 | 100%
O=C(NNS(=O)(=O)c1ccc([N+](=O)[O-])cc1)c1ccc2ccccc2c1O | 95.5%
O=C(O)c1ccccc1NS(=O)(=O)c1cccc(NS(=O)(=O)c2cc(Br)ccc2Br)c1 | 95.6%
N#C/C(=C\c1ccccc1)C(=O)NNS(=O)(=O)c1cccc([N+](=O)[O-])c1 | 92%
O=C(O)COc1ccccc1/C=N/Nc1ccc(S(=O)(=O)Nc2ccc(Cl)cc2)cc1[N+](=O)[O-] | 100%
O=C(O)CSc1c(O)c2ccccc2[nH]c1=O | 105%
Cc1nnc(SCC2=C(C(=O)O)N3C(=O)C(NC(=O)c4cccc(F)c4F)C3SC2)s1 (stereo not drawn) | 112%
CC1(OC(=O)CCc2ccccc2)C(=O)C=C2C=C(c3ccc(C#N)cc3)N(Cc3ccccc3)C=C2C1=O (stereo not drawn) | 86.1%
O=C1NN(c2cccc(Br)c2)C(=O)/C1=C/c1ccc(-c2cc([N+](=O)[O-])ccc2O)o1 | 104%
Cc1ccc([C@@H]2CC=C(C(=O)O)[C@H](c3ccc(Br)cc3)N2S(=O)(=O)c2ccccc2C)cc1 | 83%
CCCc1cc(=O)oc2c(CN3CCCC3)c(O)c(Cl)cc12 | 102%
Cc1ccc(CSc2nnc3c(n2)OC2(Nc4ccccc4-3)C(=O)Nc3ccc(F)cc32)cc1 (stereo not drawn) | 94.7%
CCN(CCCNC(=O)CCc1nc(-c2ccc(OC)cc2)no1)c1cccc(C)c1 | 83.7%
CCN(CC)c1ccc(C2C3CCCCC3(O)CCN2CC(=O)N2CCCCC2)cc1 (stereo not drawn) | 91.2%
CCN(/N=C/c1ccc(N(C)C)cc1)c1nc2ccccc2[nH]1 | 99%
COc1ccccc1NS(=O)(=O)c1ccc(N/N=C/c2ccccc2OCC(=O)O)c([N+](=O)[O-])c1 | 94.2%
O=C1NN(c2cccc(Br)c2)C(=O)/C1=C\c1ccccc1 | 95.5%
